Laboratory results: PubChem BioAssay (NCATS)
Results filed as inconclusive are left out. Values without a mark were called inactive. Activity calls are given as the source filed them. Calls come from the whole dose curve; as a rule, active = well fitted inhibition curve with a large enough effect; inconclusive = small, poorly fitted or top-dose-only effect; inactive = flat fitted curve, though single readings scatter.

System: Zika virus NS2B-NS3 protease
Assay: Primary screen GU AMC qHTS for Zika virus inhibitors (AID 1347154);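 note: 0% = no-inhibitor control and -100% = no-enzyme control; nearly all actives have a fitted effect of over 70% in size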
Settings: Zika NS2B-NS3 unlinked protease, AMC fluorogenic substrate; series mostly up to 54.1 µM; activity change, negative = inhibition: at the top concentration
Procedure, shortened: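 Unlinked Zika NS2B hydrophilic domain–NS3 protease complex at 25 nM in 10 mM Tris-HCl pH 8.0, 0.01% Tween 20, with an AMC peptide substrate. Fluorescence change (340/450 nm) over 15 min at room temperature, normalized to controls, fitted to 4-parameter Hill.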

In order of falling “activity change, negative = inhibition” value:
1. C[C@@H](O)[C@H]1C(=O)N2C(C(=O)O)=C([C@H]3CCCO3)S[C@H]12  9.91%
2. CC(=O)O[C@H]1C[C@@H]2CC[C@@H]3[C@H](CC[C@@]4(C)[C@H]3C[C@H]([N+]3(C)CCCCC3)[C@@H]4OC(C)=O)[C@@]2(C)C[C@@H]1N1CCCCC1  5.43%
3. OC[C@H]1O[C@@H]2O[C@H]3[C@H](O)[C@@H](O)[C@@H](O[C@H]4[C@H](O)[C@@H](O)[C@@H](O[C@H]5[C@H](O)[C@@H](O)[C@@H](O[C@H]6[C@H](O)[C@@H](O)[C@@H](O[C@H]7[C@H](O)[C@@H](O)[C@@H](O[C@H]8[C@H](O)[C@@H](O)[C@@H](O[C@H]1[C@H](O)[C@H]2O)O[C@@H]8CO)O[C@@H]7CO)O[C@@H]6CO)O[C@@H]5CO)O[C@@H]4CO)O[C@@H]3CO  3.31%
4. CC(CNC1CCCCC1)OC(=O)c1ccccc1 (stereo not given)  2.47%
5. O=C(O)CCC(=O)Nc1ccc(S(=O)(=O)Nc2nccs2)cc1  2.34%
6. Cc1ccccc1OCC(O)CO (stereo not given)  1.72%
7. NC(=O)C1(N2CCCCC2)CCN(CCCC(=O)c2ccc(F)cc2)CC1  1.25%
8. C/C=C/C=N/NC(=O)c1ccncc1  1.06%
9. CC(C)Cn1cnc2c1c(=O)n(C)c(=O)n2C  0.981%
10. CN(C)CCOC(=O)C(c1ccccc1)C1(O)CCCC1 (stereo not given)  0.703%
11. CN(C)CCN1C(=O)c2ccccc2N(C)c2ccccc21  0.0491%
12. Cc1cccc(C)c1NC(=O)CN1CCCC1  -0.315%
13. CC(=O)N[C@@H](CCC(=O)O)C(=O)O  -0.444%
14. CN1CCN(CCC(=O)N2c3ccccc3Sc3ccc(C(F)(F)F)cc32)CC1  -1.16%
15. COc1cc(C)nc(-n2nc(C)cc2OC)n1  -2.4%
16. CO[C@]12C[C@@H](COC(=O)c3cncc(Br)c3)CN(C)[C@@H]1Cc1cn(C)c3cccc2c13  -2.57%
17. CCCCCCCC/C=C\CCCCCCCCN  -2.73%
18. c1ccc(CC2=NCCN2)cc1  -3.38%
19. NC(=S)N/N=C/c1cccnc1  -3.47%
20. O=C(O)c1ccc(S(=O)(=O)N(Cl)Cl)cc1  -3.63%
21. CC(C)CCCC(C)N (stereo not given)  -4.32%
22. COc1ccc2c(c1)c1c3n2CCN(C)C3=NCC1  -4.66%
23. Cc1cccc(C)c1NC(=O)c1ccccc1C(=O)O  -4.8%
24. CN1CCC(OC(c2ccccc2)c2ccccc2)CC1  -5.14%
25. COc1ccc(S(=O)(=O)N2c3ccc(Cl)cc3[C@@](O)(c3ccccc3Cl)[C@H]2C(=O)N2CCC[C@@H]2C(N)=O)cc1OC  -5.45%
26. O=C(Nc1ncc([N+](=O)[O-])s1)c1cccs1  -5.8%
27. O=C(CN1CCN(Cc2ccc3c(c2)OCO3)CC1)N1c2ccccc2Sc2ccccc21  -6.04%
28. C#C[C@]1(O)CC[C@H]2[C@@H]3CCc4cc(OC)ccc4[C@H]3CC[C@@]21C  -6.46%
29. C/C=C/c1ccc(O)c(OC)c1  -7.13%
30. O=C1OC(CN2CCOCC2)CN1/N=C/c1ccc([N+](=O)[O-])o1 (stereo not given)  -8.53%
31. CC(=O)O[C@]1(C(C)=O)CC[C@H]2[C@@H]3C=C(Cl)C4=CC(=O)CC[C@]4(C)[C@H]3CC[C@@]21C  -9.07%
32. CN1CCN(c2cc3c(cc2F)c(=O)c(C(=O)O)cn3-c2ccc(F)cc2)CC1  -12.3%
33. CCN(CC)CCNc1ccc(CO)c2sc3ccccc3c(=O)c12  -17.2%
34. CCCCCCCCCCCCCC[N+](C)(C)Cc1ccccc1  -21.2%

With `COc1ccccc1N1CCN(CCCCNC(=O)c2ccc(-c3ccc(C(C)=O)cc3)cc2)CC1` the Potency was “inactive”.
`O=C1C(=O)c2ccccc2C(O)=C1C1CCC(c2ccc(Cl)cc2)CC1` (stereo not given) was tested, and the Potency was “inactive”.
For `CN1CCN(C2=Nc3ccccc3Sc3ccc(Cl)cc32)CC1`, the Potency was “inactive”.
`COc1ccc(CCN(C)CCCN2CCc3cc(OC)c(OC)cc3CC2=O)cc1OC` was tested, and the Potency was “inactive”.
For `CN(CCCN1c2ccccc2CCc2ccccc21)CC(=O)c1ccc(Cl)cc1`, the Potency was “inactive”.
For `CC(C)(Cc1c[nH]c2ccccc12)NCC(O)COc1ccccc1C#N` (stereo not given), the Potency was “inactive”.
